Measured values: PMC7862700, “An all-to-all approach to the identification of sequence-specific readers for epigenetic DNA modifications on cytosine”

Tests used:
Test in all cases: DAPPL (digital affinity profiling via proximity ligation, sequencing); 10 mM Tris-HCl pH 7.5, 50 mM NaCl, 1 mM DTT, 4% glycerol, room temperature, 30 min; GST-TFs on glutathione beads, 16-mer random dsDNA library, 0.1% formaldehyde crosslink after washing; high values mean tight binding
FLI1 = biological target: T1, FLI1 (Homo sapiens, UniProt Q01543 1-452); details: protein: recombinant; tags: N-terminal GST; dsDNA, one strand shown
T1 sequence: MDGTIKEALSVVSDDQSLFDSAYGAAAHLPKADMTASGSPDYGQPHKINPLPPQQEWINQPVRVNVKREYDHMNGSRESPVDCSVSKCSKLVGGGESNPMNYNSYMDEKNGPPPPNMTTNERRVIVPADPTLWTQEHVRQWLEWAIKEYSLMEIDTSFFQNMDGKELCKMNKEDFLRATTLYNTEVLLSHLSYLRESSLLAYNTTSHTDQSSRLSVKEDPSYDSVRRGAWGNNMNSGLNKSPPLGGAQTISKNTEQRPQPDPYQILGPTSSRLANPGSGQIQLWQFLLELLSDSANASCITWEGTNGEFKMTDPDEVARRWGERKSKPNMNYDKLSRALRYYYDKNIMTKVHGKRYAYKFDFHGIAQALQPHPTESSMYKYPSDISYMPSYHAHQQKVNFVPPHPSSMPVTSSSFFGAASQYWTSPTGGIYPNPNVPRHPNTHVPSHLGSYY
Method in brief: (§1)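 Beads coated with glutathione captured GST-fused human transcription factors that had been expressed in yeast, and the factors were then given DNA barcodes and pooled with a tag-only sample. The pools were incubated with 200 nmole of a random double-stranded 16-mer DNA library in Tris/NaCl/DTT/glycerol buffer for 30 min at room temperature, washed, crosslinked with 0.1% formaldehyde and proximity-ligated with BsaI/T4 ligase at 37 °C for 1 h. PCR amplification and Illumina NextSeq500 sequencing came last. Binding signal is each hexamer's read frequency for a factor divided by its frequency for the tag-only sample.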

ELK1 = biological target: T2, ELK1 (Homo sapiens, UniProt P19419 1-428); details: protein: recombinant; tags: N-terminal GST; dsDNA, one strand shown
T2 sequence: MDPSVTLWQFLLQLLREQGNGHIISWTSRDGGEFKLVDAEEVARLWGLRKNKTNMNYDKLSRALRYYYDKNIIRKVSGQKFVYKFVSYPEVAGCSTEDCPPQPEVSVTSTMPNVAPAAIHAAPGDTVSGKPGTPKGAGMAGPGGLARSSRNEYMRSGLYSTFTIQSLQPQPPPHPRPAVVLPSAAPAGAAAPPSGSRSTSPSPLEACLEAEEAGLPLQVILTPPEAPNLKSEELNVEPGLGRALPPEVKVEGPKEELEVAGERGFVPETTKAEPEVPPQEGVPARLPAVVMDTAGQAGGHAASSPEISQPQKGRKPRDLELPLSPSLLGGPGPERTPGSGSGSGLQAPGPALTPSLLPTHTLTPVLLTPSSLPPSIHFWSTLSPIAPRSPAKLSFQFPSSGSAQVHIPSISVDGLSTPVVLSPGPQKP
Method in brief: as §1

ERG = biological target: T3, ERG (Homo sapiens, UniProt P11308 1-479); details: protein: recombinant; tags: N-terminal GST; dsDNA, one strand shown
T3 sequence: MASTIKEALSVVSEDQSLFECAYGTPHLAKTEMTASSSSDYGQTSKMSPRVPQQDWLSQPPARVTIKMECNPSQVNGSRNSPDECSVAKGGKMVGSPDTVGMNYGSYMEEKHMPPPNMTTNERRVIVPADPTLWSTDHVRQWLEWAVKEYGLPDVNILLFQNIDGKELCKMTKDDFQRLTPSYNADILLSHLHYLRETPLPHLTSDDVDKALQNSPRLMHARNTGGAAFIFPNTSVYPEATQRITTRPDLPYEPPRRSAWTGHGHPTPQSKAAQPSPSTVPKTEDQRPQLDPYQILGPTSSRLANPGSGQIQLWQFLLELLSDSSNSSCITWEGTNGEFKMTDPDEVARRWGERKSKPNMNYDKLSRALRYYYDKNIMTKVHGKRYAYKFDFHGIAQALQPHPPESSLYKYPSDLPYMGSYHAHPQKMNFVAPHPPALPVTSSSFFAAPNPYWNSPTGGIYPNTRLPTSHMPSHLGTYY
Method in brief: as §1

EHF = biological target: T4, EHF (Homo sapiens, UniProt Q9NZC4 1-300); details: protein: recombinant; tags: N-terminal GST; dsDNA, one strand shown
T4 sequence: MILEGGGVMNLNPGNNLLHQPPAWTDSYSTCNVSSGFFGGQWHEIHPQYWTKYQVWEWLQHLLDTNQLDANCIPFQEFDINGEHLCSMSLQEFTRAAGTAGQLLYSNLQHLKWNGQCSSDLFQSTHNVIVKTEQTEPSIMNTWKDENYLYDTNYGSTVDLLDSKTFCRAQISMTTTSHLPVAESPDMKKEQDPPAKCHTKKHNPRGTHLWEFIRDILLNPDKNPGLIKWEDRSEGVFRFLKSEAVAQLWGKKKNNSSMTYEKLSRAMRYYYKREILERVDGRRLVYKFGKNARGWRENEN
Method in brief: as §1

SPI1 = SPI1 (Homo sapiens, UniProt P17947 1-270); details: protein: recombinant; tags: N-terminal GST; dsDNA, one strand shown
Method in brief: as §1

SPIB = SPIB (Homo sapiens, UniProt Q01892 1-262); details: protein: recombinant; tags: N-terminal GST; dsDNA, one strand shown
Chain of SPIB (Q01892 whole entry): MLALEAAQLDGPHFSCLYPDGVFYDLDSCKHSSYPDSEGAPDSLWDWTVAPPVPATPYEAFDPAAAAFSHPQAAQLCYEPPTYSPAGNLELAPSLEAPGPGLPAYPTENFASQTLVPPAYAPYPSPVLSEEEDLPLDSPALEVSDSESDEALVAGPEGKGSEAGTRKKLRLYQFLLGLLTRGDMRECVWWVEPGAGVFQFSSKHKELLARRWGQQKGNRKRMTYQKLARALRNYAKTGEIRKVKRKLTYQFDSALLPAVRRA
Method in brief: as §1

ELK3 = biological target: T5, ELK3 (Homo sapiens, UniProt P41970 1-407); details: protein: recombinant; tags: N-terminal GST; dsDNA, one strand shown
T5 sequence: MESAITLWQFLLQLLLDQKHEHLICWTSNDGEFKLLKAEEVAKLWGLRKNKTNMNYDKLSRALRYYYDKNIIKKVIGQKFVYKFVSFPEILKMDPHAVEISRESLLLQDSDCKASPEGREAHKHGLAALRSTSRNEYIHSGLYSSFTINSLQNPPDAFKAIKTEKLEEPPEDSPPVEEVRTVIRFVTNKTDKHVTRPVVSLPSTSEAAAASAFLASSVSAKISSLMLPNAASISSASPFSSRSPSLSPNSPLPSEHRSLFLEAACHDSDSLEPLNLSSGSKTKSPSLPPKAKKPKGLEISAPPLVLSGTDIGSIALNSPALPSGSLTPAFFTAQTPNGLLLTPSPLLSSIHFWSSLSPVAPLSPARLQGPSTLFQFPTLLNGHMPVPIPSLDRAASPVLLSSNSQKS
Method in brief: as §1

FEV = biological target: T6, FEV (Homo sapiens, UniProt Q99581 1-238); details: protein: recombinant; tags: N-terminal GST; dsDNA, one strand shown
T6 sequence: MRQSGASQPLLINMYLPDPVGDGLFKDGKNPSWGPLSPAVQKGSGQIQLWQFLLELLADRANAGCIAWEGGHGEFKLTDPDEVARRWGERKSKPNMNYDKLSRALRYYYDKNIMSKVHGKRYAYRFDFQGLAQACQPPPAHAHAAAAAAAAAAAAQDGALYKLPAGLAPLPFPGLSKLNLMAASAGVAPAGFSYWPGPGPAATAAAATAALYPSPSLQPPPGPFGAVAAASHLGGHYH
Method in brief: as §1

ETV5 = ETV5 (Homo sapiens, UniProt P41161 1-510); details: protein: recombinant; tags: N-terminal GST; dsDNA, one strand shown
Chain of ETV5 (P41161 whole entry): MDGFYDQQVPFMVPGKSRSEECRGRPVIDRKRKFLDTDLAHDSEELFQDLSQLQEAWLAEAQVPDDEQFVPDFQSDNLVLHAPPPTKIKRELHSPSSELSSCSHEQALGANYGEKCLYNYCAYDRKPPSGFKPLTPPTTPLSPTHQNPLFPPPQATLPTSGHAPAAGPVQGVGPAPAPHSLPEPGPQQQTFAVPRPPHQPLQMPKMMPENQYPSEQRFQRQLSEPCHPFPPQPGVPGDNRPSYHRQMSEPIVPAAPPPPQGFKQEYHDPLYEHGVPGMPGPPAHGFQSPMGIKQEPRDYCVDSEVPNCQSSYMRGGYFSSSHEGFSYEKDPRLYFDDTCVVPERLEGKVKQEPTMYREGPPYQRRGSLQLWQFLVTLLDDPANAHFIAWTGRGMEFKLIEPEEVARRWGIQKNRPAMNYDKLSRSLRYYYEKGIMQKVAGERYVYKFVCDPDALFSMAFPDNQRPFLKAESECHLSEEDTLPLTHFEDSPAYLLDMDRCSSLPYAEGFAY
Method in brief: as §1

HSF1 = HSF1 (Homo sapiens, UniProt Q00613 1-529); details: protein: recombinant; tags: N-terminal GST; chain copies: 3; dsDNA, one strand shown
Chain of HSF1 (Q00613 whole entry): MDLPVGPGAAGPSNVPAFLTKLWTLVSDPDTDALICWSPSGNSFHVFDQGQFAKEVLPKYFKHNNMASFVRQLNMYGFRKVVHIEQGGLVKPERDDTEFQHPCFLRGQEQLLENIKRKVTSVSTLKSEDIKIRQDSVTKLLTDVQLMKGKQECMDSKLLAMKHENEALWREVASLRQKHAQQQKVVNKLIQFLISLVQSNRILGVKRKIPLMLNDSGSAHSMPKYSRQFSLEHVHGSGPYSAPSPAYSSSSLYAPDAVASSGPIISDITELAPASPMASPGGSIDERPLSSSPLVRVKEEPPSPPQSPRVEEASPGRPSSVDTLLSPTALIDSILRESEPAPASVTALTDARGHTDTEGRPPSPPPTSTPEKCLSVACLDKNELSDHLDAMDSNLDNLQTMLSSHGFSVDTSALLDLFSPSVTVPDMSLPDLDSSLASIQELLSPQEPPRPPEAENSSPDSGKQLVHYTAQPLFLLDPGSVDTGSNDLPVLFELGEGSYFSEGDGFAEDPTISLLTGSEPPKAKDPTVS
Method in brief: as §1

SPIC = biological target: T7, SPIC (Homo sapiens, UniProt Q8N5J4 1-248); details: protein: recombinant; tags: N-terminal GST; dsDNA, one strand shown
T7 sequence: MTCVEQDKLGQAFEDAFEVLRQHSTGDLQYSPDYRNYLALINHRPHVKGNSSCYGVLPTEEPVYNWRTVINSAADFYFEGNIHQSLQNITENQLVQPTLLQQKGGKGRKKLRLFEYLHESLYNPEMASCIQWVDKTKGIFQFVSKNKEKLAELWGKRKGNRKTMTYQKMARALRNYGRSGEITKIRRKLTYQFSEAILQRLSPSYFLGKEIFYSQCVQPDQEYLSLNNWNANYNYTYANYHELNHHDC
Method in brief: as §1

ELF4 = ELF4 (Homo sapiens, UniProt Q99607 1-663); details: protein: recombinant; tags: N-terminal GST; dsDNA, one strand shown
Chain of ELF4 (Q99607 whole entry): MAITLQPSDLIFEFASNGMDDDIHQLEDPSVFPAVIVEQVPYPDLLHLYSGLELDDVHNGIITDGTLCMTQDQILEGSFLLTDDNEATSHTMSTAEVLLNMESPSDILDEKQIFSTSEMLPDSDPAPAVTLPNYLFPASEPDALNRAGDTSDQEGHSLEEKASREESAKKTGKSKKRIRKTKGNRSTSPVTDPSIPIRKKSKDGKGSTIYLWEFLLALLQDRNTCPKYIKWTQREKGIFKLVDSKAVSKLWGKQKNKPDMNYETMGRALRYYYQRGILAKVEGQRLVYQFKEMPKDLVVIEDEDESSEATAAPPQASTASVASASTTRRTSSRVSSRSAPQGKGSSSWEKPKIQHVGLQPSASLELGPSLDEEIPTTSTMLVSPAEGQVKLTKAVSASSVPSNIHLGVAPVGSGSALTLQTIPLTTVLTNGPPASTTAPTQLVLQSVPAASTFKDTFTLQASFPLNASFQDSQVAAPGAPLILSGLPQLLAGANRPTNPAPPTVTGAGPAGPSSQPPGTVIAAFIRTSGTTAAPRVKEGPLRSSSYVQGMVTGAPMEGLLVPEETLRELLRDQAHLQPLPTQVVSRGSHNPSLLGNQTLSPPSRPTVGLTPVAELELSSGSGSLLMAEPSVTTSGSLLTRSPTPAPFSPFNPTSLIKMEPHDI
Method in brief: as §1

ELF3 = biological target: T8, ELF3 (Homo sapiens, UniProt P78545 1-371); details: protein: recombinant; tags: N-terminal GST; dsDNA, one strand shown
T8 sequence: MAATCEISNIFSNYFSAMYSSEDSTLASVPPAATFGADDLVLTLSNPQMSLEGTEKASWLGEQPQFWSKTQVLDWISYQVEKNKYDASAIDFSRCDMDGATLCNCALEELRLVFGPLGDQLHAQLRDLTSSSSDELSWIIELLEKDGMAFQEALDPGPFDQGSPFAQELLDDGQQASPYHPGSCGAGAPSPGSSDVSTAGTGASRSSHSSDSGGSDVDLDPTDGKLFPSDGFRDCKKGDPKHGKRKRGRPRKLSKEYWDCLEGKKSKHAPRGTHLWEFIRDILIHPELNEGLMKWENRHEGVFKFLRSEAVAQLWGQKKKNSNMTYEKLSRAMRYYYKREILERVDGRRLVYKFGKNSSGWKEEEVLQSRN
Method in brief: as §1

CRX = CRX (Homo sapiens, UniProt O43186 1-299); details: protein: recombinant; tags: N-terminal GST; dsDNA, one strand shown
Chain of CRX (O43186 whole entry): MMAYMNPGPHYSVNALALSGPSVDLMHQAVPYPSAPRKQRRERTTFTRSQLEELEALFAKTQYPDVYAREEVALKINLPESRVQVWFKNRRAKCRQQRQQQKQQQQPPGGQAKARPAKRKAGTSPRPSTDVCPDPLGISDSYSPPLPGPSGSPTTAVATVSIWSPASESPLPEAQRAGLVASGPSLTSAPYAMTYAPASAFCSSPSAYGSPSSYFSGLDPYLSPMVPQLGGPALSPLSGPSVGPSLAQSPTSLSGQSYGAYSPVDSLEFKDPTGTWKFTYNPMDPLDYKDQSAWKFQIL
Method in brief: as §1

ETV1 = ETV1 (Homo sapiens, UniProt P50549 1-477); details: protein: recombinant; tags: N-terminal GST; dsDNA, one strand shown
Chain of ETV1 (P50549 whole entry): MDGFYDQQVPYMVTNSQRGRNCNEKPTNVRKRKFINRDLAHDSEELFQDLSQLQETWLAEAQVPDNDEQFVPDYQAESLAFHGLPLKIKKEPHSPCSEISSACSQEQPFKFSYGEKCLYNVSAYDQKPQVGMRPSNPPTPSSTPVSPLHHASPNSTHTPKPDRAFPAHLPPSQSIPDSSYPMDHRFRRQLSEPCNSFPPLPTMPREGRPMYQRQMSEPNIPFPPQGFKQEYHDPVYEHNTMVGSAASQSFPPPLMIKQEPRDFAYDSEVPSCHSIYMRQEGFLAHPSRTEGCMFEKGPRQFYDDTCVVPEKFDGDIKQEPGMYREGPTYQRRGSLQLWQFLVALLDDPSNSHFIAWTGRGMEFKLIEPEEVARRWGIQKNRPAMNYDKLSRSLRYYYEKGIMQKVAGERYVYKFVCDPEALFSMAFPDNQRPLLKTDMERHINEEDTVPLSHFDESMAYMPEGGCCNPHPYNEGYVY
Method in brief: as §1

GABPA = biological target: T9, GABPA (Homo sapiens, UniProt Q06546 1-454); details: protein: recombinant; tags: N-terminal GST; dsDNA, one strand shown
T9 sequence: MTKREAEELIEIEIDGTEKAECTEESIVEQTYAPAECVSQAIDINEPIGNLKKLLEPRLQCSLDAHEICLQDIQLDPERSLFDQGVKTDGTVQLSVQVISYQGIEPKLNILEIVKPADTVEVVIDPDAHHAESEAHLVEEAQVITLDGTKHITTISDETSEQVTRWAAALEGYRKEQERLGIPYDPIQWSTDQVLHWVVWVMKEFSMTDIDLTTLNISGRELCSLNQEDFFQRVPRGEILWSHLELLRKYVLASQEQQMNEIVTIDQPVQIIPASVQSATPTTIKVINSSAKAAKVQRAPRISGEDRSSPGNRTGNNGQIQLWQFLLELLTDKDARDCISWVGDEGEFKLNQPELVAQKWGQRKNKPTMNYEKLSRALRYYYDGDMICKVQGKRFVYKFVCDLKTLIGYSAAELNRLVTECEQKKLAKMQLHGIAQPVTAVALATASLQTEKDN
Method in brief: as §1

ELF1 = ELF1 (Homo sapiens, UniProt P32519 1-619); details: protein: recombinant; tags: N-terminal GST; dsDNA, one strand shown
Chain of ELF1 (P32519 whole entry): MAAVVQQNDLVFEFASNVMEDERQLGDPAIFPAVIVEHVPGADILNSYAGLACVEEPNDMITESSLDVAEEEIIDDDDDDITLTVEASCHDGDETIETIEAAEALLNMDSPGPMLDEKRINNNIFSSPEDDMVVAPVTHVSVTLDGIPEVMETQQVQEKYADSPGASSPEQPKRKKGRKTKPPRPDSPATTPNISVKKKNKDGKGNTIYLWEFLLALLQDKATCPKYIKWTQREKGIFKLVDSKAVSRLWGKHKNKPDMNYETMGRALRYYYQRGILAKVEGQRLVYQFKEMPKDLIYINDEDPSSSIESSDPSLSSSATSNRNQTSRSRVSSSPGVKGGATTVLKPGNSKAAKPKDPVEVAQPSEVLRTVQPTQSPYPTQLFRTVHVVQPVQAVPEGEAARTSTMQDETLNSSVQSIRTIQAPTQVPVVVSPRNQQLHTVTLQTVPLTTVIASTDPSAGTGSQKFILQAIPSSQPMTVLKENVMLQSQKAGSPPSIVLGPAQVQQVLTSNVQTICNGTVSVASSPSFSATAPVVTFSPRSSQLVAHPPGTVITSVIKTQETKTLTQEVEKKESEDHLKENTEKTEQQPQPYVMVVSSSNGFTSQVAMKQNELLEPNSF
Method in brief: as §1

Row | Sequence | binding signal (FLI1) | binding signal (ELK1) | binding signal (ERG) | binding signal (EHF) | binding signal (SPI1) | binding signal (SPIB) | binding signal (ELK3) | binding signal (FEV) | binding signal (ETV5) | binding signal (HSF1) | binding signal (SPIC) | binding signal (ELF4) | binding signal (ELF3) | binding signal (CRX) | binding signal (ETV1) | binding signal (GABPA) | binding signal (ELF1)
1 | AAATCG | 1.03 fold enrichment (6-mer frequency, TF over GST control) | 1.01 fold enrichment (6-mer frequency, TF over GST control) | 1.06 fold enrichment (6-mer frequency, TF over GST control) | 1.03 fold enrichment (6-mer frequency, TF over GST control) | 1.01 fold enrichment (6-mer frequency, TF over GST control) | 1.04 fold enrichment (6-mer frequency, TF over GST control) | 1.04 fold enrichment (6-mer frequency, TF over GST control) | 1 fold enrichment (6-mer frequency, TF over GST control) | 1.04 fold enrichment (6-mer frequency, TF over GST control) | 1.18 fold enrichment (6-mer frequency, TF over GST control) | 1 fold enrichment (6-mer frequency, TF over GST control) | 1.11 fold enrichment (6-mer frequency, TF over GST control) | 1.03 fold enrichment (6-mer frequency, TF over GST control) | 1.26 fold enrichment (6-mer frequency, TF over GST control) | 1.05 fold enrichment (6-mer frequency, TF over GST control) | – | –
2 | CAAGTA | 1.09 fold enrichment (6-mer frequency, TF over GST control) | 1.06 fold enrichment (6-mer frequency, TF over GST control) | 1.03 fold enrichment (6-mer frequency, TF over GST control) | 1.1 fold enrichment (6-mer frequency, TF over GST control) | 1.07 fold enrichment (6-mer frequency, TF over GST control) | 1.01 fold enrichment (6-mer frequency, TF over GST control) | 1.17 fold enrichment (6-mer frequency, TF over GST control) | 1.04 fold enrichment (6-mer frequency, TF over GST control) | 1.11 fold enrichment (6-mer frequency, TF over GST control) | 1.02 fold enrichment (6-mer frequency, TF over GST control) | 1.09 fold enrichment (6-mer frequency, TF over GST control) | 1.16 fold enrichment (6-mer frequency, TF over GST control) | 1.28 fold enrichment (6-mer frequency, TF over GST control) | 1.08 fold enrichment (6-mer frequency, TF over GST control) | 1.03 fold enrichment (6-mer frequency, TF over GST control) | 1.19 fold enrichment (6-mer frequency, TF over GST control) | 1.03 fold enrichment (6-mer frequency, TF over GST control)
